# In publication PMC4336329 (PLoS ONE, 2015):
# Out of some 310,000 compounds screened, about 14,000 (4.5%) showed an effect of 50% or more. Effects have a minus sign here. For the sample, strong results were picked, then their nearest neighbours and some compounds at random.
# Target: human ether-à-go-go-related gene (hERG) potassium channel (human, UniProt Q12809)
# Test: primary screen, population patch clamp on CHO cells stably expressing hERG; higher = less effect of the substance
# 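Further: peak tail current of the secondary pulse compared with the same well before compound.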
# Sequence of human ether-à-go-go-related gene (hERG) potassium channel (Q12809 whole entry, looked up): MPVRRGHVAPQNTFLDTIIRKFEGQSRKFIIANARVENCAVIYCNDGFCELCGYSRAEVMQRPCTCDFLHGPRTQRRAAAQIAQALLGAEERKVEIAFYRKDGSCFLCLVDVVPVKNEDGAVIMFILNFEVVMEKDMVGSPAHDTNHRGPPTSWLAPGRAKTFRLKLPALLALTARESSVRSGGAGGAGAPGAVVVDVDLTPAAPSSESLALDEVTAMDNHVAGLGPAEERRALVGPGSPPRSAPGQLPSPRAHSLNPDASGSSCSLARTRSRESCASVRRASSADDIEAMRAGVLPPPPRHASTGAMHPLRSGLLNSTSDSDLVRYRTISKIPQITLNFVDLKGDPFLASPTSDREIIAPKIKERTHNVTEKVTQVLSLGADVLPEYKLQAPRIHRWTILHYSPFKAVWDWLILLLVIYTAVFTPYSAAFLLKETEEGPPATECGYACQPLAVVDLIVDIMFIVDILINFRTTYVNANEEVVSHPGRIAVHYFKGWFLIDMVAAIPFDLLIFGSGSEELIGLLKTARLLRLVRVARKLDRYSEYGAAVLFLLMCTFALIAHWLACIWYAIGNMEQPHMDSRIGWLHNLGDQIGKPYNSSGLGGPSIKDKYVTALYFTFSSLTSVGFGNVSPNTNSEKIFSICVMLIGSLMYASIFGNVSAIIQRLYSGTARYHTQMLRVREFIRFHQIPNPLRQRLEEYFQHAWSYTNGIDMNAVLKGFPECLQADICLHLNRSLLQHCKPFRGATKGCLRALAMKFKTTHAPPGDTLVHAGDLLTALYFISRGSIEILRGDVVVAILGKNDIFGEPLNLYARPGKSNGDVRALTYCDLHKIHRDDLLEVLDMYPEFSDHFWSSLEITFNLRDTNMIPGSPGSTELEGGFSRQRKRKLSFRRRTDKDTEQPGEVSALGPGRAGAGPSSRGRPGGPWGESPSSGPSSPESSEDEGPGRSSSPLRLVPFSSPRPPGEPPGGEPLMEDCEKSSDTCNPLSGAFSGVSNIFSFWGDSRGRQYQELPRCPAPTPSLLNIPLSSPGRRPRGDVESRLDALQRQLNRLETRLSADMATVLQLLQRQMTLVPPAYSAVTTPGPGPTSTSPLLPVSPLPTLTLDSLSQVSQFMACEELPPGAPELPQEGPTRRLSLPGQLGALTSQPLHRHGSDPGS
row,SMILES,"hERG current change (%, negative = inhibition) at 10uM"
1,CCC(C)C(NC(N)=O)C(=O)Nc1ccc(C)c(Cl)c1 (stereo not shown),10.9%
2,O=C(O)CCN1CCc2ccccc21,9.02%
3,COc1ccc(NC(=O)CN2CCN(CC(=O)Nc3ccc(OC)c(OC)c3)CC2)cc1,-74.6%
4,CCc1c(C)sc(NC(=O)c2cc(-c3cc(OC)ccc3OC)on2)c1C#N,3.3%
5,CCn1c(-c2ccc(N(C)C)cc2)nc2ccccc21,-50.3%
6,COc1ccc(/C=N/NC(=O)c2ccn[nH]2)cc1COc1ccc(Cl)cc1,2.09%
7,COC(=O)CSc1nc(C)c(Oc2ccccc2)c(=O)[nH]1,11.6%
8,Cc1ccc(S(=O)(=O)NCC(=O)N2CCN(c3ccc(F)cc3)CC2)cc1,-10.2%
9,CCc1ccc(CN2CCSCC2)cc1,7.39%
10,COc1ccc(NC(=O)N(Cc2ccc(C)cc2)Cc2cccnc2)c(OC)c1,-10.6%
11,CC1(c2nnc(-c3ccccc3)o2)CC(c2ccccc2)=NO1 (stereo not shown),-11.6%
12,NNc1nc(-c2ccccc2)c2cc(Cl)ccc2n1,-11.3%
13,CC(C)NC(=O)c1sc(=S)n2c1[nH]c(=O)c1ccc(C(=O)NCCc3ccc(Cl)cc3)cc12,14.1%
14,O=C(CN1CCC(O)(c2ccc(F)cc2)CC1)NCc1ccc(F)cc1,-34.2%
15,CCCN(CC(=O)Nc1ccc(Cl)cc1Cl)C(=O)CC(NC(C)=O)c1ccccc1 (stereo not shown),0.715%
16,c1ccc(CNCc2ccc3c(c2)OCO3)nc1,11.2%
17,COc1ccc(-n2cc(-c3ccccc3)c3c(NCCOCCO)ncnc32)cc1,-42.9%
18,CCOc1cc(S(=O)(=O)N(CC)CC)ccc1Br,-11.8%
19,COc1ccc(C2=NN(C(=O)CN3CCCCC3)C(c3ccc(C)cc3)C2)cc1 (stereo not shown),-54.9%
20,COc1ccc(C(CCN2CCOCC2)c2c(O)cc(OC)cc2OC)cc1 (stereo not shown),-47.1%
21,Cc1ccc2nc(C(O)C(O)c3nc4ccc(C)cc4[nH]3)[nH]c2c1 (stereo not shown),-6.37%
22,COc1ccc(C[C@H]2CN3C(=NC[C@@H]3Cc3ccccc3)N2CCNC(=O)CCC2CCCCC2)cc1,-73.7%
23,COc1cccc(C(=O)Nc2nnc(-c3ccccc3)s2)c1OC,4.52%

row,SMILES,"hERG current change (%, negative = inhibition) at 10uM"
1,O=c1nc2ccccc2c2n1CC(CN1CCN(c3ccccc3F)CC1)N2 (stereo not shown),-50.3%
2,O=C(c1ccc(Cl)c(S(=O)(=O)N2CCCC2)c1)N1CCN(c2ccccc2)CC1,-8.69%
3,O=C(CCc1nnc2n(Cc3ccc(F)cc3)c(=O)c3ccccc3n12)N1CCN(c2ccccn2)CC1,-79.2%
4,Cc1ccc(CN2CCN(CC(=O)NC(C)CCc3ccccc3)C2=O)cc1 (stereo not shown),-20.6%
5,N#Cc1nc(COc2ccccc2)oc1N1CCN(Cc2ccccc2)CC1,-21.9%
6,CCc1nc(N2CCN(S(=O)(=O)c3ccc(Br)cc3)CC2)c2c(C)c(C)sc2n1,-32%
7,Cc1cc(NC(=O)COc2c(C)cccc2C)no1,22.3%
8,COc1ccc(CNCCc2ccc(Cl)cc2Cl)cc1,-22.2%
9,O=C(C1CCN(Cc2ccccc2)CC1)N1CCN(C/C=C/c2ccccc2)CC1.O=C(O)C(=O)O,-33.3%
10,COc1ccccc1N1CCN(C2CC(=O)N(c3ccc(F)cc3)C2=O)CC1 (stereo not shown),0.313%
11,O=C(N/N=C/C(Br)=C/c1ccccc1)c1ccccc1F,-38.5%
12,COc1ccc(OCC(O)CN2CCCCCC2)cc1 (stereo not shown),9.18%
13,O=C(CCn1c(=O)c2ccccc2n(Cc2cccnc2)c1=O)NCc1ccc2c(c1)OCO2,-5.1%
14,CCOC(=O)c1ccc(NC(=O)Cc2coc3cc4c(cc23)CCC4)cc1,5.55%
15,Cc1ccc(NC2CCCN(C(=O)c3cnc4ccccn4c3=O)C2)cc1C (stereo not shown),-3.33%
16,Cc1c(N(C)C)nc2ccccc2c1N.O=C(O)C(=O)O,-46.5%
17,C=CCN1CC(C(=O)N2CCC(Cc3ccc(Cl)cc3)(C(=O)OCC)CC2)CC1=O (stereo not shown),-72.4%
18,CCCCNC(=O)CCc1nc2cccnc2n1Cc1ccc(OC)cc1,-18.1%
19,Cn1c(-c2ccc3c(c2)OCO3)cnc1NCc1cccc(Cl)c1.O=C(O)C(=O)O,-74%
20,Cc1nc(C)c(N)c(=O)[nH]1.Cl,16.3%
21,O=S(=O)(/C=C/c1ccccc1)N1CCOCC1,7.65%
22,N#CC1(NC(=O)CN2c3cccc4cccc(c34)S2(=O)=O)CCCCC1,14.9%
23,O=C(O)c1ccc(CSc2nnnn2-c2ccc(F)cc2)cc1,-9.84%

row,SMILES,"hERG current change (%, negative = inhibition) at 10uM"
1,O=C(Cn1ncc2c(=O)oc3ccccc3c21)N1CCN(C(=O)c2ccco2)CC1,-73.6%
2,Cc1cc[n+](-c2[nH]c(=O)sc2/C=N/N=C(\[O-])c2ccncc2)cc1,5.61%
3,C(=N\NC1=Nc2cccc3cccc1c23)/c1cccnc1,-5.08%
4,O=C(NC(Cc1c[nH]c2ccccc12)c1nnc2n1CCCCC2)c1ccccc1 (stereo not shown),18.7%
5,O=C(COC(=O)c1ccc(Cl)c(S(=O)(=O)N2CCOCC2)c1)NCc1ccco1,-17%
6,COc1cccc(-c2cc(C(=O)NN3CCOCC3)c3ccccc3n2)c1,-24.3%
7,Cc1cc(C(=O)Nc2sc(C)c(C)c2C#N)c(C)o1,20.6%
8,CC(O)(CS(=O)(=O)Cc1ccccc1)C(=O)Nc1cccc(C(F)(F)F)c1 (stereo not shown),1.72%
9,Cc1c(CCOC(=O)CC23CC4CC(CC(C)(C4)C2)C3)sc[n+]1Cc1ccc([N+](=O)[O-])cc1.[Br-],-87.8%
10,CCOC(=O)c1c(C)sc2c1N(C(=O)CN1CCOCC1)c1cc(Cl)ccc1S2,-21.5%
11,Cc1ccc(S(=O)(=O)N2CCN(C(=O)c3ccc(S(=O)(=O)N4CCCC4)cc3)CC2)cc1,-6.64%
12,Cc1cc(C)c2[nH]c(=O)c(CN(Cc3ccccc3)C(=S)NCCCN(C)C)cc2c1,-52.8%
13,O=C1CN(Cc2nc3cc(Cl)ccc3c(=O)[nH]2)CCN1,25.4%
14,Cc1cc(C)n(CCCNC(=O)C2CCC(=O)N(CCc3ccc(Cl)cc3)C2)n1 (stereo not shown),-54.7%
15,COc1ccc(OCC(=O)N(Cc2ccc(C)o2)C2CCS(=O)(=O)C2)cc1 (stereo not shown),-19.5%
16,O=[N+]([O-])c1ccc(C(O)CN2CCN(Cc3ccccc3)CC2)cc1 (stereo not shown),-73.4%
17,O=C(NCc1ccc(F)cc1)C(=O)NCC1CCCN1S(=O)(=O)c1ccccc1 (stereo not shown),-38.2%
18,Nc1c(C(=O)CCC(=O)O)oc2ccc(Cl)cc12,-9.4%
19,CCOC(=O)C(=O)N/N=C/c1ccco1,11.3%
20,C(=C\c1ccncc1)/c1ccccc1,-10.6%
21,Cc1csc2ncnc(N3CCN(C(=S)Nc4ccc(C(F)(F)F)cc4)CC3)c12,-16.7%
22,O/N=C/c1cc2ccccc2n1Cc1ccccc1F,13.6%
23,O=C(c1cccs1)N1CCN(Cc2ccc3c(c2)OCO3)CC1,-15.7%

row,SMILES,"hERG current change (%, negative = inhibition) at 10uM"
1,COCCCn1c(C)nnc1SCC(=O)NNC(=O)COc1ccc(Cl)cc1,22.6%
2,Cc1ccc(Cn2c(SCCN3CCCCC3)nc3c2c(=O)n(C)c(=O)n3C)cc1,-75.4%
3,CCOc1ccccc1N1CC(C(=O)Nc2ccc(S(=O)(=O)N3CCCCC3)cc2)CC1=O (stereo not shown),-3.91%
4,Cc1ccc(NC(=O)c2cc(S(=O)(=O)N3CCOCC3)cs2)cc1,-8.31%
5,CN(C)CCN(C(=O)c1ccc2ccccc2c1)c1nc2ccc(F)cc2s1.Cl,11.1%
6,Cn1c(C(C#N)/C(=N\S(=O)(=O)c2cccs2)c2ccccc2)nc2ccccc21 (stereo not shown),2.46%
7,Cc1nc2ccn(Cc3ccccc3)c(=O)c2cc1C(=O)N1CCN(c2ccccc2)CC1,-74%
8,O=C(CN1CCN(Cc2ccc(Cl)cc2)C1=O)NCCCN1CCN(c2ccc(F)cc2)CC1,-81%
9,O=C(CN1C(=O)NC2(CCc3ccccc32)C1=O)c1ccc(F)cc1 (stereo not shown),-57.4%
10,O=C(CNC(=O)c1ccccc1)NCC(O)c1ccc([N+](=O)[O-])cc1 (stereo not shown),10.7%
11,O=C(Nc1ccc(F)cc1F)c1cncc(Br)c1,-3.88%
12,O=[N+]([O-])c1nn(-c2ccccc2)[n+]([O-])c1N1CCN(c2ccccc2)CC1,-0.32%
13,CCOC(=O)c1ccccc1NC(=O)COC(=O)c1ccccc1C(=O)N(C)c1ccccc1,-23.5%
14,CN(C)C(CNC(=O)CSc1nc2ccccc2c(=O)n1Cc1ccco1)c1ccccc1 (stereo not shown),-67.1%
15,COc1ccc(CCN(Cc2cc3cc(C)ccc3[nH]c2=O)C(C)=O)cc1OC,-6.87%
16,COc1ccc(N2CCN(c3ccc(NC(=O)C4CCCCC4)cc3C#N)CC2)cc1,15.2%
17,CCOc1ccc(N2C(=O)CC(N3CCN(c4ccc([N+](=O)[O-])cc4)CC3)C2=O)cc1 (stereo not shown),-28.3%
18,Cc1ccc(C(=O)Nc2ccc3c(c2)CCC3)cc1,14.7%
19,CN(C)CCCN(Cc1cc2cc3c(cc2[nH]c1=O)OCO3)C(=S)NCc1ccco1,-19.2%
20,CCCN(CC(=O)Nc1ccccc1C)C(=O)CSc1ccccc1C,7.42%
21,O=c1cc(N2CCOCC2)c2ccccc2o1,-13.9%
22,O=C(CSc1nc2ccc([N+](=O)[O-])cc2s1)NC1CCS(=O)(=O)C1 (stereo not shown),-5.62%
